# Measurements: PMC7819943, “Rice protein-binding microarrays: a tool to detect cis-acting elements near promoter regions in rice”
# The full ranking holds about 68,000 sequences; the median of “fluorescence intensity (a.u.)” is about 9,100, and the highest 2% start at about 16,000. The sample as a whole holds a higher share of the highest values than the screen did.
# Molecular target: OsWRKY34 (Oryza sativa, UniProt Q0JBA9 1-250)
# Experiment: protein-binding microarray (RPBM); PBS, 2% BSA, 51.3 ng/ul salmon testes DNA, 50 uM zinc acetate, 200 nM TF, 25 C, 1 h; high values mean tight binding
# Details: protein: recombinant; tags: N-terminal polyhistidine and DsRed monomer fusion (pET32a); label: CyDye5-dUTP incorporated in the synthesized complementary strand; 3' TTTTT single-stranded linker to array surface; dsDNA, one strand shown
# Procedure, shortened: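 Binding signal is defined as the fluorescence intensity of each feature in arbitrary units, read on an Axon 4000B scanner. Transcription factors with N-terminal polyhistidine and DsRed fusions came from E. coli BL21-CodonPlus and were purified on Ni–NTA. They were incubated at 200 nM for 1 h at 25 °C on a custom Agilent array that had been made double-stranded with Cy5-dUTP, with 50 µM zinc acetate present, and the array was washed.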
# Sequence of OsWRKY34 (Q0JBA9 entry or part of it): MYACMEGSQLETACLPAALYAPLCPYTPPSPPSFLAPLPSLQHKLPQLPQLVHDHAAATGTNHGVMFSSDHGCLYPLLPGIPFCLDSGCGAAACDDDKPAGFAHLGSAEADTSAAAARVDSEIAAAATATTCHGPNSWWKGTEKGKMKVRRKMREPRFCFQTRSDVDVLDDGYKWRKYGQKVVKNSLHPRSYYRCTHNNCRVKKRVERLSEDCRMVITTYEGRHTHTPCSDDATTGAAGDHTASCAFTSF
row,Sequence,binding signal
1,CTATGGTTTGGTTTGAATTTTACTGTTGTATGCTGTTCCCCGGAGTCACCTAGTGCAG,8660 fluorescence intensity (a.u.)
2,GGTTTGGCTTTGCTTCTTCCTCGCGCGGCGCCTCCCATCCCGGAGTCACCTAGTGCAG,9260 fluorescence intensity (a.u.)
3,CCCGCTCGCTCTCGTGCTGTCCGCCGACCTCAGCTCGCTCCGGAGTCACCTAGTGCAG,10000 fluorescence intensity (a.u.)
4,CTCCCTCCTTTTCTAAATGTTTGACACCATTGACTTTTTTCGGAGTCACCTAGTGCAG,8470 fluorescence intensity (a.u.)
5,GGGAGGGGCGGCCCAGCGGCAGCGGAGGGGAGGGAGGATGCGGAGTCACCTAGTGCAG,8640 fluorescence intensity (a.u.)
6,GCGCGCGCCGGCCTCCGTCTTCCTCCGCGGGTGCGCCACCCGGAGTCACCTAGTGCAG,10400 fluorescence intensity (a.u.)
7,TTTTTCAATTTTTGGTTAAAATTTTTGGGGCTTTTCTTCGCGGAGTCACCTAGTGCAG,8990 fluorescence intensity (a.u.)
8,CTACTGCTTTCTTTCTTTCTCTATTGCAGTCTACCTCCTACGGAGTCACCTAGTGCAG,11400 fluorescence intensity (a.u.)
9,TAGGGGTGGGCATTCGGTCTAACTGAAAATTTCGGTCTCGCGGAGTCACCTAGTGCAG,13500 fluorescence intensity (a.u.)
10,CGGCGTCTCTACCTCTACGAATCAGGTCAGGCTTCGATCCCGGAGTCACCTAGTGCAG,8380 fluorescence intensity (a.u.)
11,CGGCTAAACTCCCACGTGAACCAGACGCTGCACCAAAAACCGGAGTCACCTAGTGCAG,8430 fluorescence intensity (a.u.)
12,GCCGCCGCCTCGCTCCCCATGGCGTCCGTACACTCCGGCGCGGAGTCACCTAGTGCAG,10300 fluorescence intensity (a.u.)
13,CCAATCTAGCATTTAAATAGCCCATATTTGTCTAATTTCTCGGAGTCACCTAGTGCAG,8400 fluorescence intensity (a.u.)
14,TTTCGATTGATTTTGCCTCCTGAAGCGTTGTCTAGCTTTTCGGAGTCACCTAGTGCAG,8180 fluorescence intensity (a.u.)
15,TCTTCCCGCCTTTTTTTTCTTTGTTATTTTTCTTTTTTTTCGGAGTCACCTAGTGCAG,18000 fluorescence intensity (a.u.)
16,GTGGCCTTTGGGAGCGGTGACCTGCTGCTCCATCCTTCATCGGAGTCACCTAGTGCAG,9620 fluorescence intensity (a.u.)
17,GCTAGGGTTTTTGGGTTCACTTTGAGGCTGTTTGGTTGGTCGGAGTCACCTAGTGCAG,15100 fluorescence intensity (a.u.)
18,AGGGAGCCTATTTTAATGTATGACACCGTTGACTTTTTTGCGGAGTCACCTAGTGCAG,19200 fluorescence intensity (a.u.)
19,TTTTGCTACTCCTTCGTTCTCAGTATCCAAATTTAAATTTCGGAGTCACCTAGTGCAG,9900 fluorescence intensity (a.u.)
20,TTAGCACATGTTTGACCGTTCGTCTTATTCAAAAACTTTTCGGAGTCACCTAGTGCAG,12600 fluorescence intensity (a.u.)
21,GGTTAGGTTTTTTTATAGAGGGAGTAGTATGCAATTATTTCGGAGTCACCTAGTGCAG,9450 fluorescence intensity (a.u.)

row,Sequence,binding signal
1,AGCACCACCACCACCCCAGCGCCTCCTACTCCACCGGCTCCGGAGTCACCTAGTGCAG,8830 fluorescence intensity (a.u.)
2,TGGGGTTTTCTTTTTTGGGTTGGGTTGATCTTTTGGGTGGCGGAGTCACCTAGTGCAG,36600 fluorescence intensity (a.u.)
3,GAGGGTGGGTGCTTGCTGGCCAGACATTAAAACAATGTGTCGGAGTCACCTAGTGCAG,9670 fluorescence intensity (a.u.)
4,AAGAAATCTTCCCTGTCCTACCTTTTCTTCTCACTGTATGCGGAGTCACCTAGTGCAG,8860 fluorescence intensity (a.u.)
5,CCTGACGTGCTTCACCTCACCTGCTCATTTTTTATTTCCCCGGAGTCACCTAGTGCAG,17300 fluorescence intensity (a.u.)
6,ACCTTTCTCACTACACGCCATTCCGCTCGCGTCCAATTGTCGGAGTCACCTAGTGCAG,10100 fluorescence intensity (a.u.)
7,CCTCTCCTAGGTTAAGTTTTTTTGGGGCGAAGGGAGTATTCGGAGTCACCTAGTGCAG,8120 fluorescence intensity (a.u.)
8,CTCTCAGCCGGTCTATCAATTCCCCTTTCTGATACAATAACGGAGTCACCTAGTGCAG,9570 fluorescence intensity (a.u.)
9,ACAACCGCACATACGCCACGGCCCACTCCTCCTTCTCGCCCGGAGTCACCTAGTGCAG,9350 fluorescence intensity (a.u.)
10,ATGGGTTGGTAGAGGGGAGGGAACGCGCGACGGTGGCGAGCGGAGTCACCTAGTGCAG,8740 fluorescence intensity (a.u.)
11,GTTAACTTTTTAGAACATGTTTGACCGTTCGTCTTATTCACGGAGTCACCTAGTGCAG,8930 fluorescence intensity (a.u.)
12,CGCCATCACTGCCAAGCTCGCCGGCTACATCGCCCGCGCCCGGAGTCACCTAGTGCAG,8040 fluorescence intensity (a.u.)
13,AATAAAGTTGGGTGGTTGGGGCGCGCGATAGGAGTAAATCCGGAGTCACCTAGTGCAG,17400 fluorescence intensity (a.u.)
14,TACTGGTTCTACTTGATCTTATTTATCTTTTTATTCTATTCGGAGTCACCTAGTGCAG,10100 fluorescence intensity (a.u.)
15,CACTACCTCAGTATTCTCTACTACTACTCTTTTCTCAGAGCGGAGTCACCTAGTGCAG,8470 fluorescence intensity (a.u.)
16,CATGGTGACATGTTGTGGGGCTGTGTCTTGTGGGTACAGTCGGAGTCACCTAGTGCAG,8650 fluorescence intensity (a.u.)
17,ATGCTCGATCACATGCTTAATTCTTAGCTTTGTCCTAGTTCGGAGTCACCTAGTGCAG,8230 fluorescence intensity (a.u.)
18,AAATTAACCACACTCGCGCCGCCATTCTCTTCTTCTTCTTCGGAGTCACCTAGTGCAG,20600 fluorescence intensity (a.u.)
19,TCTCTCGTTTTCCACACACACGTTTTTTAAACTGCTAAACCGGAGTCACCTAGTGCAG,10200 fluorescence intensity (a.u.)
20,TATTTTTAAAAAAGTCAACGGCGTCTTGTGGGATGGAGGGCGGAGTCACCTAGTGCAG,21300 fluorescence intensity (a.u.)
21,ATTTTCCTTGTTTTGATGTTTTCTGGTTGGGGAAGGGTTACGGAGTCACCTAGTGCAG,24600 fluorescence intensity (a.u.)

row,Sequence,binding signal
1,TCTGTATGGTCTACTTGTTTGATTGATTGATAATTTTACACGGAGTCACCTAGTGCAG,9240 fluorescence intensity (a.u.)
2,TCAAAATATTTGACACCGTTGACTTTTTAGGACGTGTTTACGGAGTCACCTAGTGCAG,24900 fluorescence intensity (a.u.)
3,ATCTGGTAACTCAAGTGCTCTCTTCCTGACTGCTGCAGCACGGAGTCACCTAGTGCAG,9470 fluorescence intensity (a.u.)
4,CTTTCTTTTTCCTTCTCTCTCTCTTTTCTTTCTTTTCTTTCGGAGTCACCTAGTGCAG,13600 fluorescence intensity (a.u.)
5,CCCTATCGAACGACCACCGAAACCATCATCATTCATCACCCGGAGTCACCTAGTGCAG,9470 fluorescence intensity (a.u.)
6,GCTGGGTTTGTGGGTTTTCTCATAAGTTTAATCTCTATATCGGAGTCACCTAGTGCAG,17400 fluorescence intensity (a.u.)
7,GACTATAGAGGCTTTGTTTGTTTGGGGTGTGTTTTTGTCTCGGAGTCACCTAGTGCAG,17200 fluorescence intensity (a.u.)
8,CAATTATTACAGGCGGCCAGCGCCTCATGGCTTTTACCTTCGGAGTCACCTAGTGCAG,8660 fluorescence intensity (a.u.)
9,TCCCTCGGTCCCATCGTATATATATATACCGTATGTCCCGCGGAGTCACCTAGTGCAG,9470 fluorescence intensity (a.u.)
10,TTGTGAGTGTGTATGTGTTTATGGTGTGTAATTTTTTTTACGGAGTCACCTAGTGCAG,9320 fluorescence intensity (a.u.)
11,ACTGTTTATAGGGTAGGGGTAAGGTTGTGTTCATATAGGTCGGAGTCACCTAGTGCAG,11700 fluorescence intensity (a.u.)
12,CTGGTTACTTTCTCATTTCTTCCTCGCTCGCGCGCTCTCTCGGAGTCACCTAGTGCAG,10800 fluorescence intensity (a.u.)
13,GCCTCCGCCGCCGCCGCCGCCGCCGCGTCGTCTCCGACCGCGGAGTCACCTAGTGCAG,9710 fluorescence intensity (a.u.)
14,CGTTGACTTTTTTAAATATATAATTATTAATTTTTTTTCTCGGAGTCACCTAGTGCAG,23900 fluorescence intensity (a.u.)
15,ACACCATTGACTTTTTAGCATATGTTTAACCGTTTGTCTTCGGAGTCACCTAGTGCAG,13900 fluorescence intensity (a.u.)
16,TCGGCTTGGTGGGGCTGGAGAACGTCTTTTCTCAATTGTGCGGAGTCACCTAGTGCAG,22000 fluorescence intensity (a.u.)
17,TTGGATTGCAGTGGGGCGGACGGCGGTGGGCGGGGCTTCTCGGAGTCACCTAGTGCAG,27600 fluorescence intensity (a.u.)
18,AGATGTTTTGACTTTAGTCAAAGTCAAACTGCTTTAAGTTCGGAGTCACCTAGTGCAG,11800 fluorescence intensity (a.u.)
19,ATATTTTTTCTGTGTTTTGCAATCTTCTATTTTACACTTTCGGAGTCACCTAGTGCAG,11200 fluorescence intensity (a.u.)
20,GACCTATTTTCGCGATTTTCCCCGGTTGACCACTACTTTTCGGAGTCACCTAGTGCAG,13100 fluorescence intensity (a.u.)
